Laboratory results: PubChem BioAssay (NCI)
The panel holds about 83,000 compounds, 20% with a hit somewhere; the sample as a whole holds those more often.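 Cells were grown in 96-well plates and exposed to the test compound at a single concentration for 48 hours; results are reported as percent growth, with values below 10 considered active.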 Activity calls are given as the source filed them.

How the values were obtained:
Test in all cases: NCI-60 one-dose screen, 48 h (100 = growth as untreated, 0 = no growth, -100 = all killed)
Conditions in all cases: 10 µM unless noted
DU-145 prostate = system: DU-145 prostate
K-562 leukemia = system: K-562 leukemia
MALME-3M melanoma = system: MALME-3M melanoma
MDA-MB-231 breast = system: MDA-MB-231 breast
RXF 393 renal = system: RXF 393 renal
SF-268 CNS = system: SF-268 CNS
SF-295 CNS = system: SF-295 CNS
SF-539 CNS = system: SF-539 CNS
UACC-257 melanoma = system: UACC-257 melanoma
M14 melanoma = system: M14 melanoma
HCT-15 colon = system: HCT-15 colon
HT29 colon = system: HT29 colon
SNB-75 CNS = system: SNB-75 CNS
SNB-19 CNS = system: SNB-19 CNS
U251 CNS = system: U251 CNS
PC-3 prostate = system: PC-3 prostate
SK-MEL-5 melanoma = system: SK-MEL-5 melanoma
UACC-62 melanoma = system: UACC-62 melanoma
LOX IMVI melanoma = system: LOX IMVI melanoma
SK-MEL-28 melanoma = system: SK-MEL-28 melanoma

Measured: growth

N#Cc1c(-c2ccc(F)cc2)cc(-c2c[nH]c3ccccc23)nc1-c1c[nH]c2ccccc12
inactive: DU-145 prostate 106% | K-562 leukemia 105% | MALME-3M melanoma 102% | MDA-MB-231 breast 102% | RXF 393 renal 112% | SF-268 CNS 101% | SF-295 CNS 103% | SF-539 CNS 100% | UACC-257 melanoma 107% | M14 melanoma 97.4% | HCT-15 colon 99.6% | HT29 colon 110% | SNB-75 CNS 98.6% | SNB-19 CNS 102% | U251 CNS 94.9% | PC-3 prostate 103% | SK-MEL-5 melanoma 100% | UACC-62 melanoma 98.3% | LOX IMVI melanoma 107% | SK-MEL-28 melanoma 107%

COc1ccc(OC)c(CCn2cncc2-c2c[nH]c3ccc(Cl)cc23)c1
active: SK-MEL-5 melanoma -19.8%
inactive: DU-145 prostate 60.5% | K-562 leukemia 15.8% | MALME-3M melanoma 45.9% | MDA-MB-231 breast 62.6% | RXF 393 renal 62.8% | SF-268 CNS 50.5% | SF-295 CNS 28.9% | SF-539 CNS 71.6% | UACC-257 melanoma 23% | M14 melanoma 48.4% | HCT-15 colon 32.8% | HT29 colon 10.1% | SNB-75 CNS 21.4% | SNB-19 CNS 60.4% | U251 CNS 47.1% | PC-3 prostate 39.1% | UACC-62 melanoma 40.7% | LOX IMVI melanoma 47.3% | SK-MEL-28 melanoma 67.7%

COc1ccc(C2c3[nH]c4ccc(Cl)cc4c3CCN2c2oc(CO)nc2C#N)cc1 (stereo not given)
inactive: DU-145 prostate 57.3% | K-562 leukemia 19.5% | MALME-3M melanoma 72.1% | MDA-MB-231 breast 59.7% | RXF 393 renal 62.8% | SF-268 CNS 53.6% | SF-295 CNS 45.6% | SF-539 CNS 40.3% | UACC-257 melanoma 67.5% | M14 melanoma 53.5% | HCT-15 colon 22.2% | HT29 colon 22.9% | SNB-75 CNS 46.5% | SNB-19 CNS 51.9% | U251 CNS 38.9% | PC-3 prostate 41.3% | SK-MEL-5 melanoma 29.7% | UACC-62 melanoma 39.3% | LOX IMVI melanoma 24.2% | SK-MEL-28 melanoma 60.1%

CNC(=O)c1cc(N2CCc3cc(NC(=O)Nc4ccc(N5CCN(C)CC5)c(C(F)(F)F)c4)ccc32)ccn1
active: K-562 leukemia 0.938% | RXF 393 renal -16% | SF-295 CNS -49.8% | LOX IMVI melanoma -77.5% | SK-MEL-28 melanoma 7.33%
inactive: DU-145 prostate 84.6% | MALME-3M melanoma 67.8% | MDA-MB-231 breast 74.3% | SF-268 CNS 80.4% | SF-539 CNS 16.8% | UACC-257 melanoma 104% | M14 melanoma 61.6% | HCT-15 colon 29.1% | HT29 colon 21.8% | SNB-75 CNS 75.1% | SNB-19 CNS 81.5% | U251 CNS 52.7% | PC-3 prostate 59.7% | SK-MEL-5 melanoma 85.8% | UACC-62 melanoma 104%
